This is part of a sample that, as a whole, favours compounds with a hit. Of some 83,000 tested, about 20% had one in any assay.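 Compound tested at a single concentration for 48 hours in 96-well plates; a percent growth value below 10 was scored as active.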 Active and inactive are the calls of the source.
Tests used:
Experiment in all cases: NCI-60 one-dose screen, 48 h (100 = growth as untreated, 0 = no growth, -100 = all killed)
Details in all cases: 10 µM unless noted
[1] = tested on: EKVX NSCLC
[2] = tested on: SN12C renal
[3] = tested on: UO-31 renal
[4] = tested on: TK-10 renal
[5] = tested on: ACHN renal
[6] = tested on: CAKI-1 renal
[7] = tested on: A498 renal
[8] = tested on: CCRF-CEM leukemia
[9] = tested on: MOLT-4 leukemia
[10] = tested on: SR leukemia

Measured: growth

COc1ccc2c(c1)C=C1CSCC3=Cc4cc(OC)ccc4OC13O2
active: [7] 4.68%
inactive: [1] 40.3% | [2] 28.2% | [3] 44.5% | [4] 60.7% | [5] 32.5% | [6] 37.1% | [8] 16.1% | [9] 14.3% | [10] 27%

COC(=O)[C@H](NC(=O)C1(C)CCC[C@]2(C)[C@H]3C[C@H]4C(C(C)C)=C[C@]3(CC[C@@H]12)[C@@H]1C(=O)CCC(=O)[C@@H]14)C(C)C (some centres undefined)
inactive: [1] 94.9% | [2] 99.8% | [3] 90.7% | [4] 127% | [5] 100% | [6] 88.4% | [7] 110% | [8] 104% | [9] 102% | [10] 89.7%

CCOC(=O)c1sc(-c2ccc(OS(=O)(=O)c3ccc(Br)s3)c(C=O)c2)nc1C
active: [2] 4.77% | [3] -0.882% | [4] -1.6% | [5] 7.37% | [6] 3.48% | [8] 8.75% | [9] 9.25%
inactive: [1] 85.6% | [7] 65.3% | [10] 13.9%

COc1cc(/C=C/C(=O)c2ccc(Cl)cc2)cc(CN2CCCCC2)c1O
inactive: [1] 89.5% | [2] 93.1% | [3] 58.5% | [4] 115% | [5] 87.1% | [6] 85.2% | [7] 82.6% | [8] 58.8% | [9] 64.3% | [10] 34%

Clc1ccc(Oc2ccc(Nc3ncnc4onc(-c5ccccc5)c34)cc2)c(Cl)c1
inactive: [1] 103% | [2] 94% | [3] 67% | [4] 105% | [5] 105% | [6] 90.6% | [7] 103% | [8] 98.1% | [9] 89.8% | [10] 80.6%

COc1ccc(-c2cn[nH]c2-c2cc(OC)c(OC)c(OC)c2)cc1OCc1ccccc1
active: [7] -18.9%
inactive: [1] 33.5% | [2] 62.3% | [3] 25.6% | [4] 50.9% | [5] 34.1% | [6] 28.9% | [8] 47% | [9] 64.5% | [10] 27.5%

COc1ccc(C2=NN(/C=C3\SC(=O)NC3=Nc3ccc(F)cc3)C(c3ccc(F)cc3)C2)cc1 (centres undefined)
inactive: [1] 82.2% | [2] 98.3% | [3] 73.4% | [4] 87.9% | [5] 93.7% | [6] 89.1% | [7] 93.8% | [8] 102% | [9] 98.4% | [10] 106%

O=C(CN1C(=O)/C(=C\c2ccc(Cl)cc2)SC1=S)Nc1ncc(Cc2ccc(Cl)cc2)s1
inactive: [1] 96.5% | [2] 104% | [3] 80.8% | [4] 111% | [5] 103% | [6] 88.1% | [7] 115% | [8] 106% | [9] 106% | [10] 116%

CCCCC1COc2cccc3c2N1C=C/C3=C\C(=O)N(C)c1ccccc1 (centres undefined)
inactive: [1] 45.8% | [2] 64.9% | [3] 59.3% | [4] 108% | [5] 68.9% | [6] 72% | [7] 86.1% | [8] 47.6% | [9] 55.7% | [10] 66.6%

O=C(Cn1cc(COc2ncnc3c2cnn3-c2ccccc2)nn1)Nc1cccc2ccccc12
inactive: [1] 85.5% | [2] 96.8% | [3] 99.8% | [4] 108% | [5] 91% | [6] 90.6% | [7] 88.8% | [8] 96.6% | [9] 94.8% | [10] 101%

CCOC(=O)c1sc(-c2ccc(OS(=O)(=O)C[C@]34CCC(CC3=O)C4(C)C)c(C=O)c2)nc1C
active: [4] 5.83% | [6] 0.933% | [7] -2.42% | [9] 4.72%
inactive: [1] 36.5% | [2] 28.7% | [3] 29% | [5] 39.8% | [8] 11.7% | [10] 21.2%

Nc1nc(N)c2c(n1)NC1(C=C(O)c3ccccc31)C1=C(N2)c2ccccc2C1=O (centres undefined)
inactive: [1] 113% | [2] 102% | [3] 77.1% | [4] 142% | [5] 96.1% | [6] 83.8% | [7] 109% | [8] 97.3% | [9] 104% | [10] 134%

CN1C(=O)N(C)C2(c3ccccc3)OC(=S)NC12c1ccccc1 (centres undefined)
inactive: [1] 90.8% | [2] 107% | [3] 89% | [4] 102% | [5] 95.7% | [6] 84.7% | [7] 105% | [8] 114% | [9] 103% | [10] 105%

COc1ccc(/C=C2\CCC/C(=C\c3ccc(OC)c(OC)c3)C2=O)cc1OC
active: [2] 8.6% | [4] 7.6% | [5] 8.29% | [6] 3.35% | [8] 5.72% | [9] 6.9%
inactive: [1] 25.9% | [3] 19.3% | [7] 35.5% | [10] 14.3%

Cc1cc(OC(=O)c2ccc([N+](=O)[O-])cc2)nc2[nH]c(=O)sc12
inactive: [1] 92.1% | [2] 101% | [3] 82.1% | [4] 103% | [5] 103% | [6] 91.5% | [7] 104% | [8] 106% | [9] 101% | [10] 108%

CSc1nc2c(c(=O)n1C)N=C1c3ccccc3C(=O)C1C(c1ccccc1)N2 (centres undefined)
inactive: [1] 75.4% | [2] 138% | [3] 71.1% | [4] 101% | [5] 75.5% | [6] 53.4% | [7] 99.9% | [8] 82.6% | [9] 84% | [10] 27.1%

CC(=O)c1ccc2oc(=O)n(Cc3ccc(C#N)cc3)c(=O)c2c1
inactive: [1] 101% | [2] 99.3% | [3] 85.6% | [4] 103% | [5] 104% | [6] 94.6% | [7] 91.1% | [8] 106% | [9] 107% | [10] 109%

CNC(=O)c1cc(Oc2ccc(CC(=O)Nc3cc(C(C)(C)C)cn3C)cc2)ccn1
inactive: [1] 75.6% | [2] 68.5% | [3] 87.4% | [4] 108% | [5] 66.7% | [6] 56% | [7] 53.9% | [8] 74% | [9] 69.6% | [10] 75.5%

COc1cc2nc(-c3cccc4cccnc34)nc(NC3CCN(Cc4ccccc4)CC3)c2cc1OC
active: [1] -66.2% | [2] -82.4% | [3] -83% | [4] -88.7% | [5] -94.5% | [6] -88.3% | [7] -72.2% | [8] -30.1% | [9] -32.4% | [10] -7.18%

Nc1ccccc1-c1ccc(-c2ccc(Cl)cc2)c2c1[nH]c1ccccc12
inactive: [1] 70.6% | [2] 66.5% | [3] 26.1% | [4] 84% | [5] 75.2% | [6] 50% | [7] 72.4% | [8] 37.4% | [9] 25.8% | [10] 53.6%

O=c1c(-c2nc3ccccc3[nH]2)cc2ccccc2n1Cc1cn(Cc2ccc(F)cc2)nn1
active: [3] -18.9% | [7] -14.5%
inactive: [1] 31.4% | [2] 14.2% | [4] 21.7% | [5] 15% | [6] 32.9% | [8] 23.4% | [9] 19.9% | [10] 30.2%

O=C(COc1cc(O)c2c(=O)cc(-c3ccccc3)oc2c1)Nc1ccccc1C(F)(F)F
inactive: [1] 51.4% | [2] 27.7% | [3] 17.1% | [5] 17.8% | [6] 22.3% | [8] 58.6% | [9] 52.1%
active: [4] -13.9%

O=C(Nc1ccc(F)cc1F)c1cc(I)ccc1O
inactive: [1] 55.8% | [4] 23.1% | [5] 11% | [8] 14.1%
active: [2] 8.12% | [3] 2.51% | [6] -17.5% | [9] 7.29%

N#C/C(=C\c1c(-c2ccccc2)[nH]c2ccccc12)C(=O)c1ccccc1
inactive: [1] 68.5% | [2] 54.4% | [3] 37.5% | [4] 74.5% | [5] 65.9% | [6] 42.4% | [7] 57.9% | [9] 38.9% | [10] 52.3%

CN1C(=O)N(C)C2C1NN=c1s/c(=C\c3c[nH]c4ccccc34)c(=O)n12 (centres undefined)
active: [10] 8.78%
inactive: [1] 51.7% | [2] 35.4% | [3] 48% | [4] 86.4% | [5] 32.5% | [6] 81.7% | [8] 16.2% | [9] 14.9%

From PubChem BioAssay (NCI)
